In PubChem BioAssay AID1159580 (chemical genetic matrix, 2015):
Among all 5,500 compounds or so, about 2,000 (36%) were called active. Inconclusive results (about 18%) are left out. No stated cut-off is given here; in the data, active means normalized growth mostly below about 0.91 (no sharp cut-off); inconclusive means no clear call, values can overlap the other calls; inactive means mostly above about 0.92. The list shows a part of the results.

Assay: chemical genetic growth profiling, strain panel (AID 1159580);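 further: tested at 20 µM; growth read once vehicle control cultures reached saturation at 30 °C; 1 = growth at the plate median or of vehicle wells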
Conditions: growth OD

Measured: normalized growth

O=c1[nH]cnc2nc[nH]c12
inactive: S. cerevisiae deletion strains, locus YJR066W, strain TOR1, stronger effect = lower value 0.979 | S. cerevisiae deletion strains, locus YJR075W, strain HOC1, stronger effect = lower value 1.01 | S. cerevisiae deletion strains, locus YKL009W, strain mrt4, stronger effect = lower value 0.974 | S. cerevisiae deletion strains, locus YKL068W, stronger effect = lower value 1.02 | S. cerevisiae deletion strains, locus YKL085W, strain MDH1 (second series), stronger effect = lower value 0.984 | S. cerevisiae deletion strains, locus YKL085W, strain MDH1, stronger effect = lower value 0.984 | S. cerevisiae deletion strains, locus YKL160W, strain elf1, stronger effect = lower value 1.01 | S. cerevisiae deletion strains, locus YKR001C, strain vps1, stronger effect = lower value 0.975 | S. cerevisiae deletion strains, locus YKR026C, strain gcn3, stronger effect = lower value 1.02 | S. cerevisiae deletion strains, locus YKR091W, strain srl3, stronger effect = lower value 1.02 | S. cerevisiae deletion strains, locus YLL001W, strain dnm1, stronger effect = lower value 1.01 | S. cerevisiae deletion strains, locus YLL026W, stronger effect = lower value 1.02 | S. cerevisiae deletion strains, locus YLL041C, strain sdh2, stronger effect = lower value 1.02 | S. cerevisiae deletion strains, locus YLR027C, strain aat2, stronger effect = lower value 1.01 | S. cerevisiae deletion strains, locus YLR039C, strain RIC1, stronger effect = lower value 1.01 | S. cerevisiae deletion strains, locus YLR058C, strain SHM2, stronger effect = lower value 1 | S. cerevisiae deletion strains, locus YLR102C, strain apc9, stronger effect = lower value 0.979 | S. cerevisiae deletion strains, locus YLR113W, strain HOG1, stronger effect = lower value 1.01 | S. cerevisiae deletion strains, locus YLR221C, strain rsa3, stronger effect = lower value 1.02 | S. cerevisiae deletion strains, locus YLR258W, strain gsy2, stronger effect = lower value 1.01 | S. cerevisiae deletion strains, locus YLR262C, strain YPT6 (second series), stronger effect = lower value 1.02 | S. cerevisiae deletion strains, locus YLR262C, strain YPT6, stronger effect = lower value 0.991 | S. cerevisiae deletion strains, locus YLR268W, strain sec22, stronger effect = lower value 0.971 | S. cerevisiae deletion strains, locus YLR320W, strain mms22, stronger effect = lower value 1.03 | S. cerevisiae deletion strains, locus YLR330W, strain CHS5, stronger effect = lower value 0.998 | S. cerevisiae deletion strains, locus YLR342W, strain FKS1 (second series), stronger effect = lower value 0.975 | S. cerevisiae deletion strains, locus YLR342W, strain FKS1, stronger effect = lower value 1.02 | S. cerevisiae deletion strains, locus YLR357W, strain rsc2, stronger effect = lower value 1.04 | S. cerevisiae deletion strains, locus YLR370C, strain arc18, stronger effect = lower value 1 | S. cerevisiae deletion strains, locus YLR371W, strain rom2, stronger effect = lower value 0.962 | S. cerevisiae deletion strains, locus YLR384C, strain iki3, stronger effect = lower value 1 | S. cerevisiae deletion strains, locus YLR418C, strain cdc73, stronger effect = lower value 0.994 | S. cerevisiae deletion strains, locus YML016C, strain PPZ1, stronger effect = lower value 0.995 | S. cerevisiae deletion strains, locus YML032C, strain rad52, stronger effect = lower value 0.988 | S. cerevisiae deletion strains, locus YML120C, strain ndi1, stronger effect = lower value 1.01 | S. cerevisiae deletion strains, locus YML124C, strain tub3, stronger effect = lower value 0.978 | S. cerevisiae deletion strains, locus YMR058W, strain fet3, stronger effect = lower value 1.02 | S. cerevisiae deletion strains, locus YMR078C, strain ctf18, stronger effect = lower value 0.997 | S. cerevisiae deletion strains, locus YMR125W, strain sto1, stronger effect = lower value 1.01 | S. cerevisiae deletion strains, locus YMR129W, stronger effect = lower value 1.01 | S. cerevisiae deletion strains, locus YMR205C, strain PFK2, stronger effect = lower value 1.02 | S. cerevisiae deletion strains, locus YMR223W, strain ubp8, stronger effect = lower value 0.985 | S. cerevisiae deletion strains, locus YMR231W, strain pep5, stronger effect = lower value 0.987 | S. cerevisiae deletion strains, locus YMR263W, strain SAP30, stronger effect = lower value 0.999 | S. cerevisiae deletion strains, locus YMR307W, strain GAS1, stronger effect = lower value 1.02 | S. cerevisiae deletion strains, locus YNL067W, strain RPL9B, stronger effect = lower value 1.02 | S. cerevisiae deletion strains, locus YNL071W, strain lat1, stronger effect = lower value 1.01 | S. cerevisiae deletion strains, locus YNL153C, strain GIM3, stronger effect = lower value 1.02 | S. cerevisiae deletion strains, locus YNL183C, strain NPR1, stronger effect = lower value 0.978 | S. cerevisiae deletion strains, locus YNL209W, strain ssb2, stronger effect = lower value 1.02 | S. cerevisiae deletion strains, locus YNL233W, strain BNI4, stronger effect = lower value 0.999 | S. cerevisiae deletion strains, locus YNL248C, strain rpa49, stronger effect = lower value 1.02 | S. cerevisiae deletion strains, locus YNL250W, strain rad50, stronger effect = lower value 0.977 | S. cerevisiae deletion strains, locus YNL271C, strain bni1, stronger effect = lower value 0.978 | S. cerevisiae deletion strains, locus YNL298W, strain CLA4, stronger effect = lower value 1 | S. cerevisiae deletion strains, locus YNL307C, strain MCK1, stronger effect = lower value 0.982 | S. cerevisiae deletion strains, locus YNL322C, strain KRE1 (second series), stronger effect = lower value 1.02 | S. cerevisiae deletion strains, locus YNL322C, strain KRE1, stronger effect = lower value 1.01 | S. cerevisiae deletion strains, locus YNR049C, strain mso1, stronger effect = lower value 1.03 | S. cerevisiae deletion strains, locus YNR052C, strain pop2, stronger effect = lower value 0.978 | S. cerevisiae deletion strains, locus YOL012C, strain htz1 1.01 | S. cerevisiae deletion strains, locus YOL147C, strain pex11, stronger effect = lower value 0.98 | S. cerevisiae deletion strains, locus YOR001W, strain rrp6, stronger effect = lower value 1.02 | S. cerevisiae deletion strains, locus YOR061W, strain CKA2, stronger effect = lower value 0.99 | S. cerevisiae deletion strains, locus YOR069W, strain VPS5, stronger effect = lower value 0.988 | S. cerevisiae deletion strains, locus YOR070C, strain gyp1, stronger effect = lower value 1.01 | S. cerevisiae deletion strains, locus YOR080W, strain dia2, stronger effect = lower value 1.03 | S. cerevisiae deletion strains, locus YOR083W, strain WHI5, stronger effect = lower value 1.01 | S. cerevisiae deletion strains, locus YOR106W, strain vam3, stronger effect = lower value 1.01 | S. cerevisiae deletion strains, locus YOR136W, strain idh2, stronger effect = lower value 0.973 | S. cerevisiae deletion strains, locus YOR144C, strain elg1, stronger effect = lower value 0.989 | S. cerevisiae deletion strains, locus YOR184W, strain ser1, stronger effect = lower value 0.98 | S. cerevisiae deletion strains, locus YOR231W, strain MKK1, stronger effect = lower value 1.02 | S. cerevisiae deletion strains, locus YOR265W, strain rbl2, stronger effect = lower value 1.03 | S. cerevisiae deletion strains, locus YOR270C, strain vph1, stronger effect = lower value 1.11 | S. cerevisiae deletion strains, locus YOR290C, strain snf2, stronger effect = lower value 1 | S. cerevisiae deletion strains, locus YOR316C, strain cot1, stronger effect = lower value 0.989 | S. cerevisiae deletion strains, locus YPL051W, strain arl3, stronger effect = lower value 1.03 | S. cerevisiae deletion strains, locus YPL055C, strain LGE1, stronger effect = lower value 1.03 | S. cerevisiae deletion strains, locus YPL078C, strain atp4, stronger effect = lower value 1.02 | S. cerevisiae deletion strains, locus YPL106C, strain sse1, stronger effect = lower value 0.994 | S. cerevisiae deletion strains, locus YPL240C, strain hsp82, stronger effect = lower value 1.01 | S. cerevisiae deletion strains, locus YPL256C, strain CLN2, stronger effect = lower value 0.996 | S. cerevisiae deletion strains, locus YPR119W, strain clb2, stronger effect = lower value 0.99 | S. cerevisiae deletion strains, locus YPR141C, strain kar3, stronger effect = lower value 0.977 | S. cerevisiae deletion strains, locus YPR163C, strain tif3, stronger effect = lower value 0.988 | S. cerevisiae deletion strains, locus YPR167C, strain met16, stronger effect = lower value 0.965 | S. cerevisiae deletion strains, strain wtn01, stronger effect = lower value 0.975 | S. cerevisiae strains, strain wild type, stronger effect = lower value 1
